Our source for the residual activity values is ChEMBL document CHEMBL2218924, “A broad activity screen in support of a chemogenomic map for kinase signalling research and drug discovery” (Biochem J, 2013).

In test [1] the target is T1, Ephrin type-A receptor 3 (Homo sapiens) (UniProt P29320).
T1 sequence (whole entry): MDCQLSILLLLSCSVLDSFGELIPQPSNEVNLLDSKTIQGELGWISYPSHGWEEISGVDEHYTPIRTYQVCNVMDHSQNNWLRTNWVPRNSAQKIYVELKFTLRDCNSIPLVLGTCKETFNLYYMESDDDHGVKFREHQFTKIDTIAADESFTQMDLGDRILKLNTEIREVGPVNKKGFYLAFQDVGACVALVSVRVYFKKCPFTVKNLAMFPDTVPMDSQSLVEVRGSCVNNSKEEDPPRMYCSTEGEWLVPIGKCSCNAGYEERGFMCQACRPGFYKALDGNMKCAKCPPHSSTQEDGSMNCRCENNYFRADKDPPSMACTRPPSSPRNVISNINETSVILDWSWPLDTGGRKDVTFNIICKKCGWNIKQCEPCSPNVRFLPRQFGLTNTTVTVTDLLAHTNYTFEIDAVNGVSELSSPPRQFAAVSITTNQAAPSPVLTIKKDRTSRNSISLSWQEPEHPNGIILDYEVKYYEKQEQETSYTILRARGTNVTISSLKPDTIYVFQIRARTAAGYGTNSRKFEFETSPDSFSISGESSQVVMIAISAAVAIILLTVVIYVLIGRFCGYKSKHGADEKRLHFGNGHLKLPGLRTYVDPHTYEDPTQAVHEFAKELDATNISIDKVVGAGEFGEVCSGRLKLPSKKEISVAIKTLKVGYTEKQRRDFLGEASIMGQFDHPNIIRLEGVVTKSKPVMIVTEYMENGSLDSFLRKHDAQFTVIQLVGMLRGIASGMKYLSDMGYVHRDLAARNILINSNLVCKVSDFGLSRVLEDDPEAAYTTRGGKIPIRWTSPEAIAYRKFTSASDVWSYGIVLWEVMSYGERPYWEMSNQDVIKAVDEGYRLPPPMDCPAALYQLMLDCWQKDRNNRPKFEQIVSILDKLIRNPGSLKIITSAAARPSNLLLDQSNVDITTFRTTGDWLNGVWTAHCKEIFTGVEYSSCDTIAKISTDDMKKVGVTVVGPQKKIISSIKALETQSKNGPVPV
The conditions noted are these: at 10 µM.

Test [2] addresses Ephrin type-A receptor 4 (Homo sapiens) (UniProt P54764). To be noted: at 1 µM.
Test [3] shares this target. The conditions noted are these: at 10 µM.
Test [4] deals with Ephrin type-A receptor 5 (Homo sapiens) (UniProt P54756). The conditions noted are these: at 1 µM.
Sequence of Ephrin type-A receptor 5 (Homo sapiens) (P54756 whole entry): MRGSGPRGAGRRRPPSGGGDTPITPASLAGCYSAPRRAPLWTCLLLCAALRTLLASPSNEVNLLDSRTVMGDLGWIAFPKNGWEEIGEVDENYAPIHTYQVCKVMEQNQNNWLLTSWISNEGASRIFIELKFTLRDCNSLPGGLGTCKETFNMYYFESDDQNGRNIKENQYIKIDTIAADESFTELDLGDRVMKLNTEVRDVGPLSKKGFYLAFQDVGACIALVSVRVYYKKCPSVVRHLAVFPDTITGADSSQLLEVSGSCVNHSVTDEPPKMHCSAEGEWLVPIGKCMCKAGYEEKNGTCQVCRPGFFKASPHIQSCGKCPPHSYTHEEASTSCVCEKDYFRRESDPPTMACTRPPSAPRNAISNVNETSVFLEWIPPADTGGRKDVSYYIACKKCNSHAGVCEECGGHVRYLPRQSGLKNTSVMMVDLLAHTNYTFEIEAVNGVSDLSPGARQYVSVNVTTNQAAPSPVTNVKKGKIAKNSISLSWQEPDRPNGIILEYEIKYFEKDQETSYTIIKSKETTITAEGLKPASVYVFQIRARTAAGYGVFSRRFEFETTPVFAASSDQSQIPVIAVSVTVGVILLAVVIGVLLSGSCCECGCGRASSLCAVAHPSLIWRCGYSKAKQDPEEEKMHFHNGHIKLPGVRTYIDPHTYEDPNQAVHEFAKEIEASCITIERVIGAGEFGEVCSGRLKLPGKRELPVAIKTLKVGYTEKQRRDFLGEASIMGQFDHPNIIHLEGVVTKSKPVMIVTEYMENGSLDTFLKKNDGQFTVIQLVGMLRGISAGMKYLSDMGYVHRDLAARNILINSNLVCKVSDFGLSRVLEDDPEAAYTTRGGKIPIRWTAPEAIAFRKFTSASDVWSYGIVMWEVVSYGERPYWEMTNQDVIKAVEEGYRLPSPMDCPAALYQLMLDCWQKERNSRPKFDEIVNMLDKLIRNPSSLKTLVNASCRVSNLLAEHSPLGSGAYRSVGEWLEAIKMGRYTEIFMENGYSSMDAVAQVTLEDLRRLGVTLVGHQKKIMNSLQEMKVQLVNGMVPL
Test [5] has the same target. The conditions noted are these: at 10 µM.
For test [6], the target named is Ephrin type-A receptor 7 (Homo sapiens) (UniProt Q15375). To be noted: at 1 µM.
Sequence of Ephrin type-A receptor 7 (Homo sapiens) (Q15375 28-998 limits assumed): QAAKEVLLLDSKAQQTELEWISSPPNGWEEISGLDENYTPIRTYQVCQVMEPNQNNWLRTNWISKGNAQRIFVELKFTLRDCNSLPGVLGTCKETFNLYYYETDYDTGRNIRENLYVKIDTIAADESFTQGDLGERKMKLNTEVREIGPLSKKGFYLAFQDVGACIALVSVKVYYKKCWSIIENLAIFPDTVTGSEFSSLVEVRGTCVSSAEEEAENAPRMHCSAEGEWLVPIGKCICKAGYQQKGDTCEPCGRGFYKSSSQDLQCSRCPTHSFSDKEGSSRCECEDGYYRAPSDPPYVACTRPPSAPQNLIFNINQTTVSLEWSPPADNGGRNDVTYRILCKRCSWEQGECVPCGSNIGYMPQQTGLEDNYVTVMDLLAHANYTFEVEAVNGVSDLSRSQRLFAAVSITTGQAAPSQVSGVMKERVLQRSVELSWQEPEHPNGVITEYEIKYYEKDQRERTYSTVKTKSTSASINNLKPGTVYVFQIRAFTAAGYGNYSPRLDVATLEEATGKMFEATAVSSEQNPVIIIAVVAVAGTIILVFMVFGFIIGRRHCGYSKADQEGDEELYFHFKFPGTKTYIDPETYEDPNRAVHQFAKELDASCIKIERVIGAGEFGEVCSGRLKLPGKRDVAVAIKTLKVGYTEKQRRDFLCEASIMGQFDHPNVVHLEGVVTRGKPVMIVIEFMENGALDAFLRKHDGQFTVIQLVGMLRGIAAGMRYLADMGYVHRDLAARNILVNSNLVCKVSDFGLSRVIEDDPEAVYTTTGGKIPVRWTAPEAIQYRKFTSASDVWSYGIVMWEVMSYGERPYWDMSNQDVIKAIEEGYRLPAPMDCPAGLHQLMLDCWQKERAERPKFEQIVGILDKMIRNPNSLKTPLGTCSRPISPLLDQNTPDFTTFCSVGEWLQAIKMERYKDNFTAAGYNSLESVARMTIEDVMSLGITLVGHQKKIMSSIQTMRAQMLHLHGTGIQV
Test [7] shares this target. To be noted: at 10 µM.
Test [8] deals with T2, Ephrin type-A receptor 8 (Homo sapiens) (UniProt P29322).
T2 sequence (whole entry): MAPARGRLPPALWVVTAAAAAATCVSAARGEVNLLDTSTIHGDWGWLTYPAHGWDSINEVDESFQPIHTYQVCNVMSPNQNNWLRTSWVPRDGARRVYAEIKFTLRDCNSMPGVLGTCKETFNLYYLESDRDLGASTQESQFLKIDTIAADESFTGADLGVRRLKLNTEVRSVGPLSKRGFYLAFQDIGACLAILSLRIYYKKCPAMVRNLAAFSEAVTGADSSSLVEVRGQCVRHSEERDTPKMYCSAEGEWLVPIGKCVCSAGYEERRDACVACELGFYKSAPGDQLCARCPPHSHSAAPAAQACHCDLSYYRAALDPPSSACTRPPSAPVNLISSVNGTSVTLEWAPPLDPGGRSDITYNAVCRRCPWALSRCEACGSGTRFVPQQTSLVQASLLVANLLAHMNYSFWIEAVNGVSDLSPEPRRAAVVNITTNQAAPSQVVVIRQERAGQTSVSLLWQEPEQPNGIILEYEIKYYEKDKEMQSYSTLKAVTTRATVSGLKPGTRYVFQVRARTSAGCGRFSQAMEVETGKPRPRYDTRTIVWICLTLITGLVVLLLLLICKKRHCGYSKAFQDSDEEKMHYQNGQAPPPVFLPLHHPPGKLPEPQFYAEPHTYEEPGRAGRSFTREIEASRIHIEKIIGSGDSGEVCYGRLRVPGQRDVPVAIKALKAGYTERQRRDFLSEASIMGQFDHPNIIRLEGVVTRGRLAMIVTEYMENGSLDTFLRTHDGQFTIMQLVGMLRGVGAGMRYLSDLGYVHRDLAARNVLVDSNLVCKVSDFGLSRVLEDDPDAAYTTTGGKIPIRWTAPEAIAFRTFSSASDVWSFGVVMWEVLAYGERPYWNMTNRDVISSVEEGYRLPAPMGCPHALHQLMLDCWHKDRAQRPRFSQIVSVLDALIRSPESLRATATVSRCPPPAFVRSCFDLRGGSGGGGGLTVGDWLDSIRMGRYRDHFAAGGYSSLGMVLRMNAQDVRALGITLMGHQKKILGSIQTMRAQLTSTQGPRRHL
To be noted: at 1 µM.

For test [9], the target named is T2, Ephrin type-A receptor 8 (Homo sapiens). To be noted: at 10 µM.
The target in test [10] is T3, Ephrin type-B receptor 1 (Homo sapiens) (UniProt P54762).
T3 sequence (whole entry): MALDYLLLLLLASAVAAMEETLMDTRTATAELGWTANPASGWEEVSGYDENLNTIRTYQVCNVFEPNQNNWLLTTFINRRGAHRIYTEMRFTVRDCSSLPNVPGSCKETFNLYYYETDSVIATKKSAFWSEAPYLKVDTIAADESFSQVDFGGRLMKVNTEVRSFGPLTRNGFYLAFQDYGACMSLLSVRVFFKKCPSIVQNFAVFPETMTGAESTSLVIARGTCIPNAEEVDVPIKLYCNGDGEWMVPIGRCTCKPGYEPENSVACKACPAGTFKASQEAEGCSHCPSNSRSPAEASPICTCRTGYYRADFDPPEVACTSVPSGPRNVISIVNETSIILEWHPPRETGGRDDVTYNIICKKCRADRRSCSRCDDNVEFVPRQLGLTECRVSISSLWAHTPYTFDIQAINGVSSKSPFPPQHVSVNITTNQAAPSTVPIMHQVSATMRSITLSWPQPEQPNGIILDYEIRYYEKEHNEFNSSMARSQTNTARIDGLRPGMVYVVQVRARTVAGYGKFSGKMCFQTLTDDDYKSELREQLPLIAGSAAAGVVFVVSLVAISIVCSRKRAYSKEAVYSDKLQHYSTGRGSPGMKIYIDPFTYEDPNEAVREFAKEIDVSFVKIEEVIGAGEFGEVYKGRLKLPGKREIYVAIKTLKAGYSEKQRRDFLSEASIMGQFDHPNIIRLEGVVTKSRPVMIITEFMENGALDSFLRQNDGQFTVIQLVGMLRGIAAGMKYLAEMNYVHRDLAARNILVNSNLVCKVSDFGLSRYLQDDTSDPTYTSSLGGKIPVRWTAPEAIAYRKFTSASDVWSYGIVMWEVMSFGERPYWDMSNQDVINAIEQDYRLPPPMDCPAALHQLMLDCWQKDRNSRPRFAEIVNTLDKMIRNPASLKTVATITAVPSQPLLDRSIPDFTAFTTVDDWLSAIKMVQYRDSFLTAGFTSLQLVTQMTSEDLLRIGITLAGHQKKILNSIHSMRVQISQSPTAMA
The conditions noted are these: at 1 µM.

Sequence of Ephrin type-A receptor 4 (Homo sapiens) (P54764 whole entry): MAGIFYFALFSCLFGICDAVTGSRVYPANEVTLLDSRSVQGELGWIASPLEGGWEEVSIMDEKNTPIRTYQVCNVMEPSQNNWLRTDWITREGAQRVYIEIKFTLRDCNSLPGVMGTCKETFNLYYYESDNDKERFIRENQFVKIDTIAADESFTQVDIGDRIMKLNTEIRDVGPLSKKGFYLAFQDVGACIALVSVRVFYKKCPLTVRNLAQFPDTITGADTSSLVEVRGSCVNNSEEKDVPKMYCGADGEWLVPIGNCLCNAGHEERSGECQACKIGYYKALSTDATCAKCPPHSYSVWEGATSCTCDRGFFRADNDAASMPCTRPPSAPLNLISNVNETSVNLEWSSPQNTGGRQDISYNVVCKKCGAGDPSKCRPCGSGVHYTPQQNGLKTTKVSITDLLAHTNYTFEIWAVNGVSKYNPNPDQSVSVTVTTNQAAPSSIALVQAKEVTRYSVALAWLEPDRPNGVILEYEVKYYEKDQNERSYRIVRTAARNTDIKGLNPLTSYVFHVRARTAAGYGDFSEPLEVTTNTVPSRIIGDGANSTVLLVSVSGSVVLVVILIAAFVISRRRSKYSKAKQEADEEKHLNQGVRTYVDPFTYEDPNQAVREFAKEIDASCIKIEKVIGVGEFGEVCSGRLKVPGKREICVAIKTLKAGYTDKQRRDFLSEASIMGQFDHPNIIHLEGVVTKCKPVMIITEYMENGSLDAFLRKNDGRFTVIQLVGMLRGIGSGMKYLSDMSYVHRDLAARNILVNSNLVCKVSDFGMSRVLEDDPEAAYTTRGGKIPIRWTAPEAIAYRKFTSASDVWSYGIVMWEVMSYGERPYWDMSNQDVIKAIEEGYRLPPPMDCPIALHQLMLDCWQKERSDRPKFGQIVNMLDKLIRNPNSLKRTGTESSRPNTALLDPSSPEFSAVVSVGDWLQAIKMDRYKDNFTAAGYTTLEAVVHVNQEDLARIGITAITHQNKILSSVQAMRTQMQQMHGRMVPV

The term residual activity denotes the signal under treatment as a percentage of the control signal. With `O=C(O)c1ccc2c3c1cccc3c(=O)n1c3ccccc3nc21`, the residual activity in [1] turned out to be 91%; in [2] it was 106%; in test [3], 104%; in [4] it was 102%; in test [5], 100%; in [6], 104%. Besides, the residual activity in test [7] amounted to 88%; in [8], 103%; in [9], 93%; in test [10], 107%.
